Inconclusive results are not listed. Entries that show only a call come without a potency. Active and inactive are the calls of the source. Unless noted, calls come from the whole dose curve; as a rule, active = well fitted curve in the direction sought with a large enough effect; inconclusive = small, poorly fitted or top-dose-only effect, or another doubt; inactive = no such curve, though single readings can be large; an effect the other way counts as inactive or inconclusive.

The target in assay [1] is ATP-dependent 6-phosphofructokinase (Trypanosoma brucei brucei) (UniProt O15648). Nature of the assay: qHTS Assay to Find Inhibitors of T. brucei phosphofructokinase: hit validation (AID 492961).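 Note: luminescence reports ADP formed as PFK phosphorylates fructose-6-phosphate with ATP; series mostly up to about 51 µM.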 An outline of the steps: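 Reaction: 0.1 M triethanolamine pH 8.0, 5 mM MgCl2, F6P 0.5 mM, ATP 0.1 mM, PFK 1.25 nM, 45 min RT. Read-out: ADP-Glo luminescence. Analysis: concentration-response fits, classed by r2 and efficacy.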
Background: qHTS replaces the single test concentration by a dilution series.

Assay [2] addresses Ubiquitin carboxyl-terminal hydrolase 1 (Homo sapiens) (UniProt O94782). Nature of the assay: Inhibitors of USP1/UAF1: Pilot qHTS (AID 504865). Note: nearly all actives have a fitted effect of over 35% in size. Note: potency is the fitted concentration of half-maximal effect. An outline of the steps: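 Deubiquitinase activity followed as kinetic rhodamine fluorescence release from 150 nM Ub-Rho. 1 nM USP1/UAF1 with compound, after 15 min room-temperature preincubation, in HEPES pH 7.8 buffer containing TCEP, EDTA, BSA and Tween-20.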

The target in assay [3] is Estrogen receptor (Homo sapiens) (UniProt P03372). Nature of the assay: qHTS assay for small molecule antagonists of estrogen receptor alpha signaling (AID 588513; active = well fitted curve in the direction sought with a large enough effect in the signal ratio, with a control signal flat, not every such curve was filed as active; the % refers to the signal ratio). In outline:
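Antagonist mode: inhibition of 0.5 nM 17-beta-estradiol-driven beta-lactamase reporter in HEK 293 ER-alpha-UAS-bla cells, 18 h at 37C, CCF4 readout after 2 h at RT. Normalised to estradiol and DMSO; titration fitted to Hill.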

Sequence of ATP-dependent 6-phosphofructokinase (Trypanosoma brucei brucei) (O15648 whole entry, looked up): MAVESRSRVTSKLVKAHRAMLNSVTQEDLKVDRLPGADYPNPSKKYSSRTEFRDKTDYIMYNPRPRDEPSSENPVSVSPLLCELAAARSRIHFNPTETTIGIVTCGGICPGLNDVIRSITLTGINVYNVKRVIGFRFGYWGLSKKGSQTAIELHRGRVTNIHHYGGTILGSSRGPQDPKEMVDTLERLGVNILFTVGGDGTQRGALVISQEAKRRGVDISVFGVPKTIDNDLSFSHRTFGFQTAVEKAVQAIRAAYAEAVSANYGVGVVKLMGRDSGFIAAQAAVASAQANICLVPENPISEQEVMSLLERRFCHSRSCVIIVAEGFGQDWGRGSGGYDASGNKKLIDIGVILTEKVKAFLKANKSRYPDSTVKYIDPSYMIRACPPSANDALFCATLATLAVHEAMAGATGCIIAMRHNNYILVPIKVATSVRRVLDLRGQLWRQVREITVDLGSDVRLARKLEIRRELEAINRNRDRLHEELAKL
Sequence of Ubiquitin carboxyl-terminal hydrolase 1 (Homo sapiens) (O94782 whole entry, looked up): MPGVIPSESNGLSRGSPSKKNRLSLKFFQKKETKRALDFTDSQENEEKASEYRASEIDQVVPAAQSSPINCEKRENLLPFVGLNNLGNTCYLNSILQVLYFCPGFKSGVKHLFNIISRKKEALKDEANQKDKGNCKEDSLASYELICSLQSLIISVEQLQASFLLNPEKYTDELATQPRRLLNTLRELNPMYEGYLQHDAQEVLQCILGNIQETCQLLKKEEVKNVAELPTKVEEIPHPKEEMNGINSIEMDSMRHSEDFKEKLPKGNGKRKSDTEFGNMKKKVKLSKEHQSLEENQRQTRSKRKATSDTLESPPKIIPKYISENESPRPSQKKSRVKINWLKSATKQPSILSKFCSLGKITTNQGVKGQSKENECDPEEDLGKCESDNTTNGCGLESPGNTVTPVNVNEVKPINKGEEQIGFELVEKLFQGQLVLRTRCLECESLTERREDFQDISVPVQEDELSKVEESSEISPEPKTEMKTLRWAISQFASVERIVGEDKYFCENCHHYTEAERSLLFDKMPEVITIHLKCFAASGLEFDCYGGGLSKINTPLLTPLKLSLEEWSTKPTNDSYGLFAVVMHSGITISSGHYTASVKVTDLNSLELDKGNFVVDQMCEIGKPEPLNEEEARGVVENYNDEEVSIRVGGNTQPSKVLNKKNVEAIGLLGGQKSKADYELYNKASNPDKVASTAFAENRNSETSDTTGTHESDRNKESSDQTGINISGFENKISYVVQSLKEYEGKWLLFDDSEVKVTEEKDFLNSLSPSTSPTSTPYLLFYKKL
Sequence of Estrogen receptor (Homo sapiens) (P03372 whole entry, looked up): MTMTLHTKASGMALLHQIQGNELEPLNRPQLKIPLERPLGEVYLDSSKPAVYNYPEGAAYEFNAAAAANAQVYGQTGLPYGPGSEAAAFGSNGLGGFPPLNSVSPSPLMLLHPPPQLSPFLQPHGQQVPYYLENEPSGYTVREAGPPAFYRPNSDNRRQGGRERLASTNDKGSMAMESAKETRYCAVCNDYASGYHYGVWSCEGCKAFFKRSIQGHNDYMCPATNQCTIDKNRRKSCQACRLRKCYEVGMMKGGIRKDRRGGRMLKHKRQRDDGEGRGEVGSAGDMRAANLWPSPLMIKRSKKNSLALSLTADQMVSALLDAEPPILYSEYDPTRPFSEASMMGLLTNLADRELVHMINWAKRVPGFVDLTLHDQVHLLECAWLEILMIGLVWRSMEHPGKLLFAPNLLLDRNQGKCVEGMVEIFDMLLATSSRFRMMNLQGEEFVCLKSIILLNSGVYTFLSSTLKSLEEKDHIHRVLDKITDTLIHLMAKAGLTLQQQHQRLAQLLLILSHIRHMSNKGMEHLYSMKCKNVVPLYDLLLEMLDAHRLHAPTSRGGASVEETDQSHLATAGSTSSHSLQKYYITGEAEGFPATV

In the case of `CC1(C)C(C=C(Cl)Cl)C1C(=O)OCc1cccc(Oc2ccccc2)c1` (stereo not drawn), the Potency entry in assay [1] and in assay [2] was “inactive” throughout. Moreover, the call in assay [3] was inactive.
As to `CCCCCCCC/C=C\CCCCCCCC(=O)O`, in assay [1], the Potency entry is “inactive”. In addition, in assay [2], the Potency was 35.5 µM (active). Moreover, in assay [3], the compound was called inactive.
As to `C[C@]12CCC(=O)C=C1CC[C@@H]1[C@@H]2[C@@H](O)C[C@@]2(C)[C@H]1CC[C@]2(O)C(=O)COP(=O)(O)O`, the Potency result in assay [1] and in assay [2] was “inactive” each time.

For the origin of these results see PubChem BioAssay (NCATS).
